Bioassay records from PubChem.
The sample as a whole holds a higher share of hits than the screen did.
ARNT TACC3 PPI = disrupts binding between human ARNT and TACC3. Q9Y6A5. AlphaScreen His-ARNT PAS-B/GST-TACC3 binding, luminescence; TACC3 fragment carries E629A point mutation. hit rate 0.66% among 390,000. AID 623870. inhibition, % at 9.99 µM;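 active = mean inhibition of replicates at least 50% and at least half of replicates each reaching 50%; inconclusive = half or more replicates reach 50% but mean below 50%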;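 also: 0% = complete ARNT plus TACC3 wells and 100% = ARNT alone without TACC3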
ERp5 block = ERp5 (human) disulfide isomerase inhibition; ERp5 insulin aggregation, absorbance 650 nm, 90 min; hit rate 0.05% among 350,000; inhibition, % at 9.99 µM;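 active = mean replicate inhibition above about 25%, with every replicate also reaching it, limit read from the data, passing the limit was not always enough; inconclusive = only one of those two criteria met; inactive = neither criterion met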
PglD inh = PglD (C. jejuni) enzyme inhibition; purified PglD enzyme, DTNB colorimetric CoA detection; hit rate 0.098% among 360,000; AID 602405; inhibition, % at 12.5 µM; in the data active = inhibition above about 16%, passing the limit was not always enough; inconclusive = no clear call, values can overlap the other calls
NRP1-CendR mod = NRP-1/CendR interaction modulation. AID 602438. inhibition, % at 25 µM. FAM-RPARPAR peptide binding to NRP-1, fluorescence polarization. hit rate 0.85% among 360,000;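 active = inhibition or corrected inhibition above about 18%, plus a signal ratio from 0.5 to 1.5, limit read from the data, passing the limit was not always enough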
PDI inh = inhibitors of human protein disulfide isomerase. P07237. PDI insulin aggregation turbidity, A650, 90 min. inhibition, % at 10 µM. hit rate 0.052% among 350,000. AID 588391;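 active = mean inhibition across replicates of 30% or more, whatever share of single replicates reach that level; inconclusive = mean inhibition below 30% while every single replicate reaches 30%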
ALR H2O2 inh = inhibitors of human sulfhydryl oxidase ALR; P55789; purified ALR, DTT oxidation, H2O2 HRP-luminol luminescence; inhibition, % (test concentration not listed); hit rate 3.8% among 290,000;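 active = mean replicate inhibition above about 79%, with every replicate also reaching it, limit read from the data; inconclusive = only one of the two criteria met; inactive = mean below limit and not every replicate reaching it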
Target sequence (P55789 whole entry, looked up): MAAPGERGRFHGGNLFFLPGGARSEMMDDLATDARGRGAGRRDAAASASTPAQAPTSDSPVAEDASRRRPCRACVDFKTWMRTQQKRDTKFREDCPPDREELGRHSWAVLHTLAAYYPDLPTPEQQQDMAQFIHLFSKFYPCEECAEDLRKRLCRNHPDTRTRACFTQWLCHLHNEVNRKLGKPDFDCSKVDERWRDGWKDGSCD
* = called active by the depositor; u = inconclusive; x = not tested or not shown.

SMILES	ARNT TACC3 PPI	ERp5 block	PglD inh	NRP1-CendR mod	PDI inh	ALR H2O2 inh
CCN(CC)CCn1c2c(c(SCC(=O)Nc3ccc4c(c3)OCCO4)nc1=O)CCCC2	-1	-5	1	1	2	10
COc1ccc(-c2nc(CS(=O)CC(=O)NCc3ccc(F)cc3)c(C)o2)cc1 (stereo unspecified)	-18	-3	x	7	4	99*
COc1ccccc1-c1cn(CC[C@@H]2CC[C@H](NS(=O)(=O)c3ccccc3C)[C@@H](CO)O2)nn1	-3	-5	3	x	x	x
COc1ccc(Nc2c(-c3ccc(OC)cc3)nc3cnccn23)cc1	3	-1	0	-2	4	98*
C=CCn1c(SCc2n[nH]c(=S)n2-c2ccccc2)nnc1-c1ccccc1	-2	2	4	-5	-8	25
O=c1cc(CN2CCN(c3ccc(F)cc3)CC2)nc2sccn12	-1	x	-2	13	14	98*
Cc1ccc(C(=O)NCCCn2ccnc2)cc1C	x	-5	1	9	-3	4
CCOc1ccc(NC(=O)CSc2nc3ccsc3c(=O)n2CCC(=O)O)cc1	3	x	4	4	-4	95*
C[C@@H]1CCCCO[C@@H](CN(C)Cc2ccc(C(F)(F)F)cc2)[C@H](C)CN([C@H](C)CO)C(=O)c2cc(NC(=O)CCC(F)(F)F)ccc2O1	-3	-1	21	x	x	x
COc1ccc(C2SCC(=O)N2c2ccc(C)cc2)cc1 (stereo unspecified)	-33	3	4	3	-1	32
COc1ccc(OC)c(C2C(C#N)=C(N)Oc3cc(C)[nH]c(=O)c32)c1 (stereo unspecified)	1	x	7	3	27	-17
c1ccc(-n2cnc3cc(NCc4ccccn4)ccc32)cc1	22	-11	x	6	-3	100*
Cc1cc(N/N=C/c2ccco2)c2ccccc2n1	x	0	x	3	-2	77*
Cc1nnc(N/N=C/C(C)c2ccccc2)[nH]c1=O (stereo unspecified)	63*	0	x	-5	2	8
COc1cccc(S(=O)(=O)N[C@@H]2CC[C@H](CC(=O)NC3Cc4ccccc4C3)O[C@H]2CO)c1	-3	0	3	x	x	x
N#Cc1ccc(OCC(=O)NCCCn2ccnc2)cc1	69*	-4	1	-4	-5	-3
O=C(NCC[C@H]1CC[C@@H](NS(=O)(=O)c2ccc(Cl)cc2)[C@@H](CO)O1)c1ccc2c(c1)OCO2	-6	4	4	x	x	x
COc1cccc(NC(=O)c2oc3ccc(S(=O)(=O)N4CCOCC4)cc3c2C)c1	-2	-5	x	12	7	82*
CCC(=O)Nc1ccc2c(c1)C(=O)N(C)C[C@H](OC)[C@H](C)CN(Cc1ccccn1)[C@H](C)CO2	26	4	2	x	x	x
COCc1cn(CC[C@H]2CC[C@@H](NC(=O)Nc3ccc(F)cc3)[C@@H](CO)O2)nn1	-9	1	0	x	x	x
COc1ccccc1NC(=O)CSc1nn2c(=O)c(C)nnc2s1	x	3	-6	5	-7	99*
O=C(N/N=C1\CCCc2ccccc21)c1ccccc1Cl	0	28*	x	10	5	-3
COc1ccc(NC2CCCN(C(=O)c3ccccc3N3CCOCC3)C2)cc1OC (stereo unspecified)	-1	4	7	-5	-18	98*
COc1ccc(-c2nc(CS(=O)CC(=O)NC(C)CCc3ccccc3)c(C)o2)cc1OC (stereo unspecified)	-3	-3	-2	5	8	99*
CCOC(=O)N1CCN(c2ccc(O)cc2)CC1	0	x	-2	-2	-11	99*
SMILES	ARNT TACC3 PPI	ERp5 block	PglD inh	NRP1-CendR mod	PDI inh	ALR H2O2 inh
C=CCN(C(=O)c1csnn1)C(C(=O)NCc1ccccc1)c1ccccc1F (stereo unspecified)	16	1	0	7	4	-5
COc1cc2c(=O)n(CCCN3CCOCC3)c(=S)[nH]c2c(OC)c1OC	-1	x	-14	6	-4	95*
Cc1nnc(N/N=C/c2c[nH]c3ccccc23)[nH]c1=O	1	-2	-2	-5	-5	68
CCOc1ccc(NC(c2ccccc2)P(=O)(OC)OC)cc1 (stereo unspecified)	1	-2	-1	-4	-9	89*
NNC(=O)c1ccncc1	4	3	-4	-7	5	x
C[C@H]1CN([C@@H](C)CO)C(=O)c2cc(NC(=O)NC3CCCCC3)ccc2O[C@H]1CN(C)Cc1ccccc1	-3	8	3	x	x	x
O=C(C[C@H]1C[C@@H]2c3cc(NS(=O)(=O)c4ccc(F)cc4)ccc3O[C@@H]2[C@@H](CO)O1)N1CCCCC1	-11	6	-1	x	x	x
CC(C(=O)OCC(=O)Nc1ccc2c(c1)OCO2)N1C(=O)c2ccccc2C1=O (stereo unspecified)	2	x	-1	22*	3	-2
CCOC(=O)Cc1csc(NC(=O)CSc2ncnc3c2cnn3-c2ccccc2Cl)n1	3	x	0	21*	1	x
CCCCC1=CC2=CC(=O)C(C)(OC(=O)CC)C(=O)C2=CN1Cc1ccc(OC)cc1 (stereo unspecified)	0	2	-3	35*	1	-18
CCn1c(=O)n(CC)c2cc(N3CCCC3)c(NC(=O)c3cccc(OC)c3)cc21	7	4	0	19	-7	66
COc1cccc(N2CCN(c3ccc4nnc(CCC(=O)Nc5ccccn5)n4n3)CC2)c1	9	-1	-5	9	-2	95*
Cc1ccc(NC(=O)CSc2nc3nc(C)cc(C)c3c(=O)[nH]2)cc1	-3	2	1	0	7	-20
CC(C)NC(=O)Nc1cccc2c1O[C@H](CN(C)S(=O)(=O)c1ccc(Cl)cc1)[C@H](C)CN([C@H](C)CO)C2=O	-3	1	1	x	x	x
CN(CCNC(=O)c1cccc(N2CCCC2=O)c1)Cc1ccccc1	-2	x	2	18*	6	-3
Cc1ccc(NC(=O)COc2ccc3c(c2)OCO3)c(C)c1	-3	-6	-1	16*	-2	-3
C=CCNC(=O)c1onc(CSc2ccc(F)c(F)c2)c1C(=O)NCC=C	-7	x	2	25*	-3	0
CCS(=O)(=O)Nc1ccc2c(c1)C(=O)N(C)[C@H]1CC[C@@H](CC(=O)NCc3ccc(OC)cc3)O[C@H]1CO2	-2	14	-1	x	x	x
Cc1noc(C)c1NC(=O)Nc1ccc2c(c1)C(=O)N([C@@H](C)CO)C[C@H](C)[C@H](CN(C)Cc1ccc(Cl)c(Cl)c1)O2	0	1	2	x	x	x
CCc1ccccc1NC(=O)c1cccc(NC(=O)/C=C/c2ccco2)c1	x	x	-3	-14	-1	-3
CCN1CCCc2cc(CN(CCN3CCOCC3)C(=S)Nc3ccc(OC)cc3)ccc21	-1	-2	x	16	15	99*
O=c1cc(CN2CCN(c3ccccc3O)CC2)nc2sccn12	6	x	4	-5	-2	99*
CC(C)NC(=O)N(C)C[C@H]1Oc2ccc(NS(C)(=O)=O)cc2CC(=O)N([C@H](C)CO)C[C@@H]1C	-10	-4	1	x	x	x
Cc1noc(NS(=O)(=O)c2ccc(NC(=O)c3cc4ccccc4o3)cc2)c1C	-9	-6	-1	-4	-3	x
CCC(=O)N(C)C[C@H]1Oc2cc(C3=CCCC3)ccc2S(=O)(=O)N([C@@H](C)CO)C[C@@H]1C	-4	3	7	x	x	x
CCOC(=O)c1c(-c2ccc(C)cc2)csc1NC(=O)CCN1CC(C)OC(C)C1 (stereo unspecified)	-1	-1	2	5	-18	97*
